Tested on: Plasmodium falciparum
Assay: GSK_TCMDC: Inhibition of Plasmodium falciparum 3D7 in whole red blood cells, using parasite LDH activity as an index of growth. Test compounds present at 2uM
Format: functional

| Compound | Inhibition |
| --- | --- |
| O=C(/C=C/c1ccc(Cl)c(Cl)c1)NCCCCCN1CCC(C(=O)Nc2cccc(Cl)c2)CC1 | 100% |
| Cc1cc(CNCCCCCCNCc2cccc([N+](=O)[O-])c2)ccc1O | 90% |
| CCCCOC(=O)c1ccc(Nc2cc(C)nc3ccc(OC)cc23)cc1 | 100% |
| CN1CCC(NCc2ccc(-c3cccc(S(=O)(=O)NCc4ccccc4)c3)cc2)CC1.O=C(O)C(F)(F)F | 100% |
| COc1ccc(F)cc1-c1ccccc1CNC(=O)c1cnn(-c2ccc([N+](=O)[O-])cc2)c1C(F)(F)F | 89% |

Tested on: Plasmodium falciparum
Assay: GSK_TCMDC: Inhibition of Plasmodium falciparum Dd2 in whole red blood cells, using parasite LDH activity as an index of growth. Test compounds present at 2uM
Format: functional

| Compound | Inhibition |
| --- | --- |
| COc1ccc(-c2cnc(NCc3ccccc3)nc2)cc1CNC1CCN(C)CC1.O=C(O)C(F)(F)F | 64% |
| COc1ccc(CC(=O)Nc2ccc(Nc3nc(C)cc(N(C)C)n3)cc2)cc1 | 31% |
| O=C(Nc1cccc(-c2nn3ccccc3c2-c2ccnc(Nc3ccc(C(=O)N4CCOCC4)cc3)n2)c1)c1c(F)cccc1F | 97% |
| O=C(c1ccco1)N1CCN(c2ccc([N+](=O)[O-])c(NC3CC3)c2)CC1 | 99% |
| O=C(NCCCCN1CCC(c2c[nH]c3ccccc23)CC1)c1ccc(-c2ccc(C(F)(F)F)cc2)cc1 | 22% |
| Cc1[nH]cnc1CSCCNC(=N)NCCCCCCCCNC(=N)NCCSCc1nc[nH]c1C.Cl | 95% |
| CCOc1cc(C(=O)NC2CCN(Cc3ccccc3)CC2)ccc1-c1nc2cc(Cl)ccc2[nH]1 | 84% |
| CC1CCN(C(=O)C(Cc2c[nH]c3ccccc23)NS(=O)(=O)c2ccc(Cl)cc2)CC1 (stereo not drawn) | 99% |

Source: ChEMBL document CHEMBL1157539, “Thousands of chemical starting points for antimalarial lead identification” (Nature, 2010)
